Reference: PubChem BioAssay (Tox21)
Inconclusive results are not listed. Activity calls are given as the source filed them. Calls come from the whole dose curve; as a rule, active = well fitted inhibition curve with a large enough effect in the signal ratio in the repeat runs (not every such curve was filed as active); inconclusive = weak or mixed curves, or effect the other way; inactive = no such curve, though single readings can be large or run the other way; the % refers to the signal ratio.

molecular target: Glucocorticoid receptor (Homo sapiens) (UniProt P04150); assay: qHTS assay to identify small molecule antagonists of the glucocorticoid receptor (GR) signaling pathway (AID 720692); conditions: GR-bla HeLa, beta-lactamase FRET ratio, dexamethasone-stimulated, 18 h; series mostly up to 58.5 µM; activity change, negative = inhibition: at the top concentration
Method in brief: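 Tox21 10K library screened in concentration-response for blockade of dexamethasone (5 nM final)-induced GRE-bla reporter activity in HeLa cells; 18 h treatment, fluorescence read.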
% is set by controls: 0 for no effect and ±100 for the full control effect.

Chain of Glucocorticoid receptor (Homo sapiens) (P04150 whole entry, looked up): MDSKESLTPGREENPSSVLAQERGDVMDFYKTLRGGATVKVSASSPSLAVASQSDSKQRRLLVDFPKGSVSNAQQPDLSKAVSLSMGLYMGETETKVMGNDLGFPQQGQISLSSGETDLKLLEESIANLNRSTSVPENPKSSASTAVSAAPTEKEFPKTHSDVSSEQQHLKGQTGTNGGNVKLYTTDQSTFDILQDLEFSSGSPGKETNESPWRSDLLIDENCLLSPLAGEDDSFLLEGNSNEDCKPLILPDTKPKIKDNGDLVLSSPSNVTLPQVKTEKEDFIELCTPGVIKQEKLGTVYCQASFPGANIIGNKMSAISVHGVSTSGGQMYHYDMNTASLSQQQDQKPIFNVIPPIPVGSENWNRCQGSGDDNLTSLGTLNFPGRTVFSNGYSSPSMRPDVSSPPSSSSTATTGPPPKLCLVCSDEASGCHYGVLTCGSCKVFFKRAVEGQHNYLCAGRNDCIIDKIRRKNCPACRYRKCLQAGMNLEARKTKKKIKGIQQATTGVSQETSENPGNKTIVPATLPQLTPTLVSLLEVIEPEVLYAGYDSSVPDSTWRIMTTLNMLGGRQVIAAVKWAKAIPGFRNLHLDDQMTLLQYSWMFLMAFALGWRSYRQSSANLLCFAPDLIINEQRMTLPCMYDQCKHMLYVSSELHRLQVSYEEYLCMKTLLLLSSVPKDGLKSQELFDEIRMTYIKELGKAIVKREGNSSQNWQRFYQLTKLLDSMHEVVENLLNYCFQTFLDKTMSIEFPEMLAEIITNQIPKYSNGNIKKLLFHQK

Structure (SMILES)	activity change, negative = inhibition
CC(=O)c1ccc2c(c1)[C@H](NC(=O)c1ccc(F)cc1)[C@@H](O)C(C)(C)O2	-10.9% (inactive)
CCOc1cc(OCC)c(C(=O)CCC(=O)O)cc1OCC	6.23% (inactive)
CC(C)CCCC(C)CCO (stereo unspecified)	5.52% (inactive)
CC(C)(C)C1CCCCC1O (stereo unspecified)	0.709% (inactive)
COCCOCCOCCOCCOC	-1.85% (inactive)
N=C(N=C(N)N)N1CCOCC1	-5.18% [at 27 µM] (inactive)
CCCCCCCCCO	5.27% (inactive)
Cc1cc(NC(=O)C(=O)O)cc(C)c1Oc1ccc(O)c2c1CCC2	1.59% (inactive)
O=C(C(=O)c1ccc(Br)cc1)c1ccc(Br)cc1	-0.632% [at 27 µM] (inactive)
CC(C)=CCCC(C)CC=O (stereo unspecified)	2.31% (inactive)
COCCO	3.74% (inactive)
O=C=NC1CCC(CC2CCC(N=C=O)CC2)CC1 (stereo unspecified)	-1.83% (inactive)
CC(C)c1cccc(C(C)C)c1NC(=O)NS(=O)(=O)c1cc(C(C)(C)O)co1	-10.6% (inactive)
N#Cc1cc2ccccc2c2ccccc12	15% [at 78.9 µM] (inactive)
Nc1nc(N)c2nc(CNc3ccc(C(=O)N[C@@H](CCC(=O)O)C(=O)O)cc3)cnc2n1	-1.4% (inactive)
Cc1cccc(OCCOc2cccc(C)c2)c1	12.5% [at 78.9 µM] (inactive)
N#Cc1c(F)cccc1F	12.2% (inactive)
CC[C@H](C)[C@@H](C(=O)O)n1sc2ccccc2c1=O	3.6% (inactive)
CC(C)(C)C(=O)OCOP(=O)(COCCn1cnc2c(N)ncnc21)OCOC(=O)C(C)(C)C	-20.3% (inactive)
CC(=O)CC(=O)c1ccccc1	-17.2% [at 78.9 µM] (inactive)
CCCCCCc1ccc(N)cc1	-6.55% (inactive)
